# Many of the other results were omitted from the sample, so hits are more common in it than they were.
# Shiga inhibitor = blocks Shiga toxin action in Vero cells; Vero cells, Shiga toxin protein synthesis inhibition reporter; hit rate 9.2% among 290,000; AID 2315; inhibition, % at 38.7 µM; in the data active = inhibition mostly above about 28%, no sharp cut-off; inactive = mostly below about 43%
# LmPK inh = inhibitors of Leishmania mexicana pyruvate kinase; purified LmPK, Kinase-Glo ATP luminescence, 1 h; Potency, µM (doses to about 57.5 µM), actives largely listed as inhibitors; hit rate 0.37% among 290,000; AID 1721
#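 0.1 nM LmPK, 0.5 mM PEP, 0.1 mM ADP; 50 mM imidazole pH 7.2, 7 mM MgCl2, 50 mM KCl; 1 h RT. Kinase-Glo luminescence readout, normalized to no-enzyme (full inhibition) and uninhibited wells.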
# FBPA Giardia inh = blocks Giardia fructose-bisphosphate aldolase activity. A8B2U2. purified Giardia FBPA. Potency, µM (highest dose often 59.6 µM), usual class: inhibitors. hit rate 0.71% among 290,000; also: nearly all actives have a fitted effect of over 55% in size
# Target sequence (A8B2U2 whole entry, looked up): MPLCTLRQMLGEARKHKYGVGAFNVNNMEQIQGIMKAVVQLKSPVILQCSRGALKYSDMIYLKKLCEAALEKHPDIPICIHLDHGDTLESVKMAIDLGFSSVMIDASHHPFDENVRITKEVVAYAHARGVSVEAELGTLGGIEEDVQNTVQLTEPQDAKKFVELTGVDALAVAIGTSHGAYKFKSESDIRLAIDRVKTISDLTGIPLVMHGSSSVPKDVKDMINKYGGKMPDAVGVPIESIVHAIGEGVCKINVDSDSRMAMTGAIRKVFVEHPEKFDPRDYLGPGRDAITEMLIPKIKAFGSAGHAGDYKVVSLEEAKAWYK
#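 Giardia FBPA (40 nM reagent) was preincubated 10 min at RT with compound (up to 57.5 uM final), then substrate plus GAPDH/TPI/NAD/arsenate coupling system with diaphorase/resazurin was added; resorufin fluorescence (525/598 nm) was read after 20 min.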
# Tb PYK inh = inhibitors of Trypanosoma brucei pyruvate kinase. AID 624173. TbPYK enzyme, Kinase-Glo Plus ATP luminescence, 45 min. Potency, µM (series often up to 76.8 µM), actives largely listed as inhibitors. Q57TT1. hit rate 0.12% among 410,000; also: nearly all actives have a fitted effect of over 50% in size
#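 TbPYK + substrate in 50 mM TEA pH 7.2, 100 mM KCl, 10 mM MgCl2, 0.05% BSA, 0.01% Tween-20; cpd pinned; ADP 130 uM final; 45 min RT; Kinase-Glo Plus 10 min; luminescence endpoint.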
# Cycloheximide cs = counter-screen for Shiga toxin inhibitors: cycloheximide protein synthesis inhibition; cell reporter, cycloheximide protein synthesis inhibition counterscreen; max response, %; hit rate 12% among 300,000; AID 2314; in the data active = max response mostly above about 13%, no sharp cut-off; inactive = mostly below about 14%; also: read at 38.3 µM for the half of the compounds with a filed dose
# Sm TGR inh = S. mansoni TGR enzyme inhibition; Q962Y6; purified TGR, DTNB reduction, TNB absorbance 405 nm; Potency, µM (doses to about 114 µM), actives largely listed as inhibitors; hit rate 3% among 360,000; also: nearly all actives have a fitted effect of over 60% in size
#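 First, TGR (20 nM dispensed) and NADPH were mixed with compound. Second, a 15 min room-temperature incubation followed. Third, further NADPH and then DTNB were added to start the reaction. Finally, TNB absorbance was monitored kinetically.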
# Numbers stand for hits; 0 = inactive; ? = inconclusive; - = no result shown. Unless noted, calls follow the shape of the dose curve; as a rule, active = well fitted curve in the direction sought with a large enough effect; inconclusive = small, poorly fitted or top-dose-only effect, or another doubt; inactive = no such curve, though single readings can be large; an effect the other way counts as inactive or inconclusive.
SMILES,Shiga inhibitor,LmPK inh,FBPA Giardia inh,Tb PYK inh,Cycloheximide cs,Sm TGR inh
CC(=O)/C(N=Nc1ccc(C(=O)O)cc1)=C(\C)O,0,?,0,0,0,0
C/C(=N\Nc1cccc2cccnc12)c1ccc(N)cc1,119,0,0,0,36,0
Cc1cc(C)nc(SC/C=C/c2ccccc2)n1,-,0,0,0,23.2,0
Cc1c2cnn(CC(=O)N3CCN(c4ccccc4)CC3)c(=O)c2c(C)n1Cc1ccc(F)cc1,-,-,-,0,-,0
COc1ccc(C2CC2/C(=N/O)c2ccccn2)cc1 (stereo not drawn),108,0,?,0,21,0
C=CCn1c(SCc2csc(-c3ccc(Cl)cc3)n2)nnc1-c1ccccc1OC,0,0,0,0,0,0
Cc1ccc(C)c(OCCC(=O)Nc2ccc(S(=O)(=O)N3CCCC3)cc2)c1,-,-,-,0,-,0
O=C(NCCc1ccccc1)c1ccc2nc(-c3ccco3)c(-c3ccco3)nc2c1,0,0,?,?,0,1.3µM
Nc1ccc(-c2nc3ccccc3[nH]2)cc1,102,?,0,0,33,0
COc1ccc2nc3oc(C(=O)Nc4cccc(C(F)(F)F)c4)cc3cc2c1,-,-,-,0,-,0
O=S(=O)(c1ccccc1F)N1CCN(Cc2cc3c(cc2O)OCO3)CC1,-,-,-,0,-,0.708µM
COc1ccc(OC)c(/C=C2\Oc3cc(OCC(=O)N4CCC(C(=O)O)CC4)ccc3C2=O)c1,0,0,0,0,0,0
CO[C@@H]1[C@@H](OC2OC(C)C(OC3CC(C)(O)C(O)C(C)O3)C(N(C)C)C2O)[C@@H](CC=O)C[C@@H](C)[C@@H](OC2CCC(N(C)C)C(C)O2)/C=C/C=C/C[C@@H](C)OC(=O)C[C@H]1OC(C)=O (stereo partly drawn),-,-,-,0,-,-
CCC(=O)Nc1cccc(NC(=S)NC(=O)c2ccccc2Cl)c1,0,0,0,0,25.2,?
COc1cccc(NC(=O)c2ccc(OC(F)(F)F)cc2)c1,-,-,-,0,-,0
O=C(O)c1ccc(N=Nc2c(O)[nH]c3ccc(Br)cc23)cc1,111,0,0,0,56,0
CC(C)(C)C(=O)[C@@H]1[C@@H]2C(=O)N(Cc3ccccc3)C(=O)[C@@H]2[C@H]2c3ccccc3C=CN12,0,0,?,-,0,?
COc1ccccc1C(=O)N(C)c1nnc(-c2ccccc2)s1,66,0,0,0,37,0
COc1cc(CNC(=O)C2CC2)ccc1OCc1ccccc1,63.6,0,0,0,46.1,0
O=C(CN1CCC(c2nc3ccccc3s2)CC1)NCc1cccs1,33,0,0,0,26,0
O=C(NCc1ccc2c(c1)OCO2)C(=O)Nc1ccccc1,90.5,0,0,0,22.1,0
Oc1[nH]c2ccccc2c1N=Nc1ccccc1Cl,-,-,-,0,-,-
CC(=O)C1=C(C)NC(SCC(=O)Nc2nc3ccccc3s2)=C(C#N)C1c1ccc(Cl)cc1 (stereo not drawn),0,0,0,0,21.6,0
Cc1ccc(C)c(C(=O)COC(=O)CN2C(=O)C3C4CCC(C4)C3C2=O)c1 (stereo not drawn),0,0,0,0,0,0
COc1ccc(/C(C)=N/Nc2cccc(C(=O)O)c2)cc1OC,187,0,0,0,104,?
SMILES,Shiga inhibitor,LmPK inh,FBPA Giardia inh,Tb PYK inh,Cycloheximide cs,Sm TGR inh
N#CC1C(=O)NC(=O)C(C#N)C12CCCc1sccc12 (stereo not drawn),-,-,-,0,-,-
Cc1cncc(C(=O)O)[n+]1[O-],-,-,-,0,-,-
CCN(C(=O)CCNC(=O)Cn1cnc2ccccc2c1=O)c1cc(OC)ccc1OC,-,-,-,0,-,0
CCN1C(=O)C(Cc2nc3ccccc3c(=O)n2-c2cccc(C)c2)c2ccccc21 (stereo not drawn),-,-,-,0,-,0
CC(=O)c1cccc(NC(=O)c2cc(Cl)sc2Cl)c1,39.4,0,0,0,24.8,0
CC(C)Oc1ccccc1C1(c2ccccc2)NC(=O)NC1=O (stereo not drawn),-,0,0,0,0,0
COc1ccccc1-c1csc(Cc2nnc3n2CCCCC3)n1,152.6,0,0,0,46.3,0
Cc1ccccc1-c1nn[nH]n1,0,0,0,0,0,0
O=C(NC1CCCCC1)C(c1cccnc1)N(C(=O)CCl)c1cccc(Cl)c1 (stereo not drawn),0,0,0,0,0,3.98µM
Cc1cccc(NC(=O)/C(C#N)=C/c2ccc[nH]2)c1C,0,0,0,0,24.2,0
